The results in this text go back to PubChem BioAssay (NCATS).

Records with an inconclusive call do not appear. A number with no mark means an inactive call. Calls of active or inactive are those of the source. The call rests on the fitted dose curve; in most records, active means well fitted curve in the direction sought with a large enough effect; inconclusive means small, poorly fitted or top-dose-only effect, or another doubt; inactive means no such curve, though single readings can be large; an effect the other way counts as inactive or inconclusive.

Assay [1] deals with Aldehyde dehydrogenase, mitochondrial (Homo sapiens) (UniProt P05091). Kind of assay: qHTS for Inhibitors of the Aldehyde Dehydrogenase Family (ALDH2) Primary screen (AID 2061308).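 Further: plate controls were vehicle for no effect and reference inhibitor for full effect; nearly all actives have a fitted effect of over 55% in size.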 On the technique in general: Quantitative high-throughput screening tests each substance at several concentrations.
Assay [2] has as its target Retinaldehyde dehydrogenase 3 (Homo sapiens) (UniProt P47895). Kind of assay: qHTS for Inhibitors of the Aldehyde Dehydrogenase Family (ALDH1A3) Primary screen (AID 2061315).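 Further: plate controls were DMSO vehicle for no effect and reference inhibitor for full effect.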

Turning to `Cc1cc2c(s1)c1cnn(Cc3ccc(F)cc3F)c(=O)c1n2C`, the Potency entry in assay [1] and in assay [2] was “inactive” in each case.

Regarding `O=C(Nc1cccc(-c2nn3c(=O)cc(N4CCNCC4)nc3s2)c1)c1ccon1`, the Potency entry in assay [1] and in assay [2] was “inactive” in each case.

On to `COc1ccc(C2c3c(ncn(Cc4ccccc4)c3=N)Oc3ccc4ccccc4c32)cc1OC` (stereo unspecified), for which the Potency entry in assay [1] and in assay [2] was “inactive” throughout.

Turning to `Cc1cc2c(s1)c1cnn(Cc3cc(F)c(F)c(F)c3F)c(=O)c1n2C`, the Potency result in assay [1] and in assay [2] was “inactive” throughout.

`CCCCN(C)C(=O)Cn1nc(-c2ccccc2C)ccc1=O`: the Potency entry in assay [1] and in assay [2] was “inactive” throughout.

For `COc1ccccc1-c1csc(N2CCC(C(N)=O)CC2)n1`, the Potency result in assay [1] and in assay [2] was “inactive” throughout.

As to `O=C(CCc1ccccc1)Nc1ncnc2c1C(c1ccccc1)c1c(ccc3ccccc13)O2` (stereo unspecified), the Potency result in assay [1] and in assay [2] was “inactive” throughout.

Take `N#Cc1cccc(-c2ccc(CNc3nc(-c4ccccc4C(F)(F)F)nc4ccccc34)cc2)c1`: the Potency entry in assay [1] and in assay [2] was “inactive” throughout.

Turning to `Cc1ccc(N2CCC(CNc3nc(-c4ccccc4C(C)C)ncc3F)CC2)cn1`, the Potency entry in assay [1] and in assay [2] was “inactive” each time.

For `CN(C)CC(=O)NC1CCCc2c1cnn2-c1ccc(F)cc1F` (stereo unspecified), the Potency result in assay [1] and in assay [2] was “inactive” each time.

With `COc1ccc(-c2nnc3n2N=C(c2ccc(OC)c(OC)c2)CS3)cc1`, the Potency result in assay [1] and in assay [2] was “inactive” each time.

Take `O=C(NC1CCCc2c1cnn2-c1ccc(F)cc1F)C1CC1` (stereo unspecified): the Potency result in assay [1] and in assay [2] was “inactive” in each case.

On to `COc1ccc(CN(Cc2ccccc2)S(=O)(=O)c2ccccc2)cc1COc1ccc(NC(C)=O)cc1`, for which the Potency entry in assay [1] and in assay [2] was “inactive” each time.

`COc1cc(-c2ccc3ncnc(NCc4ccc(C)o4)c3c2)cc(OC)c1OC`: the Potency entry in assay [1] and in assay [2] was “inactive” throughout.

With `NC(=O)Nc1cc(-c2ccc(CN3CCOCC3)c(F)c2)sc1C(=O)N[C@H]1CCCNC1`, the Potency entry in assay [1] and in assay [2] was “inactive” throughout.

On to `CC(C)c1cc2c(s1)c1cnn(Cc3ccccc3F)c(=O)c1n2C`, for which the Potency result in assay [1] and in assay [2] was “inactive” in each case.

In the case of `Cc1nc(NC2CCCCC2)c2nc(-c3ccccc3)n(C(C)CN(C)C)c2n1` (stereo unspecified), the Potency entry in assay [1] and in assay [2] was “inactive” in each case.

Take `Cc1cccc(CNc2ncnc3ccc(-c4ccoc4)cc23)c1`: the Potency entry in assay [1] and in assay [2] was “inactive” throughout.

As to `O=C(Nc1ncc(Cc2ccccc2)s1)c1ccc(-c2cccc([N+](=O)[O-])c2)o1`, the Potency entry in assay [1] and in assay [2] was “inactive” throughout.

In the case of `CCCn1c(C)nc2c(NCCCN3CCCCC3C)nc(C)nc21` (stereo unspecified), the Potency result in assay [1] and in assay [2] was “inactive” in each case.

As for `COC1CC(=O)C23C(=O)NC(CC(C)C)C2C(C)C(C)=CC3/C=C(\C)CCC1O` (stereo unspecified), the Potency entry in assay [1] and in assay [2] was “inactive” each time.

Take `Cc1cccc(CNc2ncnc3ccc(-c4cccnc4)cc23)c1`: the Potency result in assay [1] and in assay [2] was “inactive” each time.

Take `COc1cccc(C2=Nn3c(nnc3-c3cc(OC)cc(OC)c3)SC2)c1`: the Potency result in assay [1] and in assay [2] was “inactive” each time.

In the case of `Cc1nnc(-c2cnn(C)c2N)n1CCCn1cccc1`, the Potency result in assay [1] and in assay [2] was “inactive” each time.

Take `CNc1oc(-c2ccc3cnccc3c2)nc1C#N`: the Potency result in assay [1] and in assay [2] was “inactive” each time.

Turning to `CCC(=O)NC(c1ccco1)c1cc(Cl)c2cccnc2c1O` (stereo unspecified), the Potency result in assay [1] and in assay [2] was “inactive” in each case.

On to `COc1ccc(CCNC(=O)Cn2nc(-c3ccc(C)cc3)ccc2=O)cc1OC`, for which the Potency entry in assay [1] and in assay [2] was “inactive” each time.

As to `Cn1ccc2cc(S(=O)(=O)N3CCN(S(=O)(=O)c4c(F)cccc4F)CC3)ccc21`, the Potency result in assay [1] and in assay [2] was “inactive” throughout.

As for `Cc1nc(CN(C)c2ncnc3ccc(-c4ccc5c(c4)OCO5)cc23)cs1`, the Potency entry in assay [1] and in assay [2] was “inactive” in each case.

Regarding `Cc1cc2c(s1)c1cnn(Cc3ccc(Cl)c(Cl)c3)c(=O)c1n2C`, the Potency result in assay [1] and in assay [2] was “inactive” throughout.

Turning to `C[C@@H]1CN(c2c(F)c(F)c3c(=O)c(C(=O)O)cn(C4CC4)c3c2F)C[C@H](C)N1`, the activity change, negative = inhibition is -0.742% [at 11.2 µM] in assay [1] and 1.69% [at 11.2 µM] in assay [2].

`COc1ccc(-c2nnc(NC(=O)Nc3ccc4ccccc4c3)s2)cc1OC`: the Potency result in assay [1] and in assay [2] was “inactive” throughout.

Consider `Cc1cc(-c2ccccc2)n2ncc(C(=O)Nc3ccc(Cl)c(Cl)c3)c2n1`, for which the Potency entry in assay [1] and in assay [2] was “inactive” each time.

Turning to `CCc1cccc(CC)c1NC(=O)c1nn(C)c2c1CCc1cnc(Nc3ccc(C(=O)NC4CCN(C)CC4)cc3OC(F)(F)F)nc1-2`, the Potency entry in assay [1] and in assay [2] was “inactive” throughout.

For the compound `CN1C(=O)CCc2cc(S(=O)(=O)Nc3ccc(Cl)c(Cl)c3)ccc21`, the Potency result in assay [1] and in assay [2] was “inactive” in each case.

Regarding `COc1ccc(C(=O)Nc2nc(-c3ccccc3)cs2)c(OC)c1`, the Potency entry in assay [1] and in assay [2] was “inactive” each time.

`O=S(=O)(c1ccc2c(c1)OCCO2)N1CCN(S(=O)(=O)c2ccccc2F)CC1`: the Potency entry in assay [1] and in assay [2] was “inactive” in each case.

As to `CCOc1ccc(CCNC(=O)c2cc3sccc3n2Cc2ccccn2)cc1OCC`, the Potency result in assay [1] and in assay [2] was “inactive” throughout.

Turning to `Cn1cc(P(=O)(c2ccccc2)c2ccccc2)c2ccccc21`, the Potency entry in assay [1] and in assay [2] was “inactive” throughout.

As to `O=C(c1ccccc1O)N(Cc1ccccc1)Cc1cccs1`, the Potency result in assay [1] and in assay [2] was “inactive” in each case.

On to `O=S(=O)(NC1CCN(S(=O)(=O)c2c(F)cccc2F)CC1)c1ccc2c(c1)OCCO2`, for which the Potency result in assay [1] and in assay [2] was “inactive” each time.

For the compound `CCOc1ccc(CCNC(=O)c2ccc(C3(C(F)(F)F)N=N3)cc2)cc1OCC`, the Potency entry in assay [1] and in assay [2] was “inactive” each time.

For `CCCn1c(-c2ccc(F)cc2)nc2c(NC3CCN(Cc4ccccc4)CC3)nc(C)nc21`, the Potency result in assay [1] and in assay [2] was “inactive” throughout.
